Bioassay records from PubChem.
3T3 cytotox: Cytotoxic Profiling in NIH 3T3 Cell Line of Diverse Libraries Using Quantitative High-Throughput Screening; Potency, µM (series often up to 96.7 µM), actives largely listed as inhibitors; 94,000 compounds, 4.3% hits; AID 1345082, 2018; NIH 3T3 viability, CellTiter-Glo ATP luminescence, 48-72 h; further: nearly all actives have a fitted effect of over 55% in size
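Cells were seeded at 400 per well, treated with pin-transferred compound, and kept 48 or 72 hr at 37 °C before CellTiter-Glo addition and luminescence imaging of cellular ATP.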
NPR1 antag: Natriuretic polypeptide receptor (hNpr1) antagonism - Primary qHTS | HEK293 hNpr1 GloSensor cGMP, ANP-stimulated luminescence | Potency, µM (highest dose often 46.3 µM), hits mostly inhibitors | 76,000 compounds, 1.6% hits; calls by dose curve; further: nearly all actives have a fitted effect of over 60% in size
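HEK293 cells stably expressing human Npr1 and cGMP GloSensor pGS-40F, loaded 2 h with 2% GloSensor reagent, given compound 30 min at room temperature. Luminescence read before and 20 min after 0.1 nM hNppA.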
FLuc inh-1: Firefly luciferase inhibition profiling of diverse chemical library using quantitative high-throughput screening. Luciferin 4-monooxygenase (Photinus pyralis), P08659. purified P. pyralis luciferase, luminescence, biochemical. Potency, µM (top dose mostly 115 µM), most hits filed as inhibitors. 76,000 compounds, 2.5% hits. AID 1347043, 2019; further: nearly all actives have a fitted effect of over 65% in size
Target sequence (P08659 whole entry, looked up): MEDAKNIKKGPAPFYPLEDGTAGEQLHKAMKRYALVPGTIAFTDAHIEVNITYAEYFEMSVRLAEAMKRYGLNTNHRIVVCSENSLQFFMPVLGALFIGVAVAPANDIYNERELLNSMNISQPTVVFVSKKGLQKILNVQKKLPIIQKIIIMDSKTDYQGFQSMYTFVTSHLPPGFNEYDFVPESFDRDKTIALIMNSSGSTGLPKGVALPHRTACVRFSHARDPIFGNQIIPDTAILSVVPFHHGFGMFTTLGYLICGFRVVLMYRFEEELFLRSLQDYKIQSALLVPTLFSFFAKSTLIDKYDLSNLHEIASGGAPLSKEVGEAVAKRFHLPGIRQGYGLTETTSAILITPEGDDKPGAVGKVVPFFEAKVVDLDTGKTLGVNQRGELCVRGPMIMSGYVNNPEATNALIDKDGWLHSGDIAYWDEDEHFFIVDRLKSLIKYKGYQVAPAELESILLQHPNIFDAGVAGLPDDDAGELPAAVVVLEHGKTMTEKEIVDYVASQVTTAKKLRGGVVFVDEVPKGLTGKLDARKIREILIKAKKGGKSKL
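Luminescence read by CCD imaging after purified firefly luciferase (10nM final) was added to substrate buffer holding 10uM D-luciferin and 10uM ATP, pH 7.5, pre-dosed with compound.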
HEK293 viab: GF-AFC viability counterscreen for inhibitors of alpha-synuclein gene (SNCA) expression. AID 1671193, 2021. 150,000 compounds, 0.12% hits. HEK-293-SNCA-luc viability, GF-AFC fluorescence, 24 h. Potency, µM (series often up to 57.1 µM), hits mostly cytotoxic; further: nearly all actives have a fitted effect of over 30% in size
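HEK-293-SNCA-luc cells (1500/well) plated 24 h, then exposed 24 h to a dilution series; GF-AFC added 30 min at 37C, fluorescence 405/540 nm; normalised to medium-only and DMSO wells, Hill fit.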
SNCA expr inhib: Primary qHTS assay for inhibitors of alpha-synuclein gene (SNCA) expression; HEK-293 SNCA-luciferase knock-in, luminescence, 24 h; Potency, µM (doses to about 57.2 µM), actives largely listed as inhibitors; 140,000 compounds, 0.17% hits; AID 1671194, 2021; further: nearly all actives have a fitted effect of over 45% in size
HEK cytotox: Cytotoxic Profiling in HEK 293 Cell Line of Diverse Libraries Using Quantitative High-Throughput Screening; HEK 293 viability, ATP luminescence (CellTiter-Glo), 48-72 h; Potency, µM (series often up to 115 µM), actives largely listed as inhibitors; 94,000 compounds, 6.6% hits; further: nearly all actives have a fitted effect of over 60% in size
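HEK 293 cells seeded at 250 cells/well were exposed to compound for 48 or 72 hr at 37 degree Celsius. Viability taken as ATP content by CellTiter-Glo luminescence.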
FLuc SDR no ATP: Firefly luciferase (FLuc-C-HiBiT) SDR gain of signal screen - without ATP; shares compounds with FLuc inh-1; Purified FLuc-C-HiBiT, Nano-Glo HiBiT luminescence, no ATP; Potency, µM (top dose mostly 32.7 µM), usual class: activators; 1,300 compounds, 7.8% hits; further: nearly all actives have a fitted effect of over 55% in size
FLuc SDR ATP: Firefly luciferase (FLuc-C-HiBiT) SDR gain of signal screen - plus ATP; shares compounds with FLuc inh-1; purified FLuc-C-HiBiT + ATP, HiBiT complementation luminescence; Potency, µM (top dose mostly 32.7 µM), usual class: activators; 1,300 compounds, 8.7% hits; AID 1963319, 2024;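 further: signal reports ligand binding via conformational change of the enzyme rather than luciferase catalysis; nearly all actives have a fitted effect of over 55% in size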
FLuc inh-2: Firefly luciferase (FLuc-C-HiBiT) enzymatic inhibition screen - Functional assay; Potency, µM (doses to about 32.7 µM), usual class: inhibitors; shares compounds with FLuc inh-1; 1,300 compounds, 42% hits; purified FLuc-C-HiBiT enzyme, luciferin luminescence; further: nearly all actives have a fitted effect of over 70% in size
A number is an active result; - = inactive; ? = inconclusive; . = no result given; [ ] = remark or other dose. In the library only some 7.4% were active in any assay of this set; here they are far more common. Unless noted, the call rests on the fitted dose curve; in most records, active means well fitted curve in the direction sought with a large enough effect; inconclusive means small, poorly fitted or top-dose-only effect, or another doubt; inactive means no such curve, though single readings can be large; an effect the other way counts as inactive or inconclusive.

SMILES	3T3 cytotox	NPR1 antag	FLuc inh-1	HEK293 viab	SNCA expr inhib	HEK cytotox	FLuc SDR no ATP	FLuc SDR ATP	FLuc inh-2
CCc1noc(-c2nc(-c3ccccc3C)no2)n1	-	-	14.1µM	-	-	?	-	-	-
CC(CNC(=O)C1CCN(C(=O)c2ncn3c2COC(c2ccccc2)C3)CC1)c1ccccc1 (stereo not given)	-	-	3.5µM	-	-	-	-	1.6µM	2.5µM
COc1cccc(-c2nc(-c3c(C)noc3C)cc3c2cc(C)n3CCN(C)C)c1OC	?	-	-	-	-	?	.	.	.
O=C(NCc1ccc(F)cc1)N1CC(Oc2ccc(-c3nc(-c4ccccc4)no3)cc2)C1	-	0.63µM	2.2µM	-	-	?	-	-	-
O=C(COc1ccccc1Cl)Nc1ccc(-c2nc3ccccc3s2)cc1	.	.	.	-	-	.	-	-	-
Cc1cnc(CC2CCCN(C(=O)CCc3c[nH]c4ccccc34)C2)n1C(C)C (stereo not given)	-	-	14µM	-	-	?	-	-	-
COc1ccc(OC)c(CN2CCOc3ccc(C(=O)NCc4ccc(C)cc4)cc3C2)c1	?	-	-	-	-	?	-	-	-
COc1ccc(-c2noc([C@@H]3Cc4nc[nH]c4CN3C(=O)Nc3ccc(Cl)cc3)n2)cc1	?	-	13µM	?	-	?	-	-	-
O=C(NCCc1cccnc1)c1cccc2c1CCN2C(=O)Nc1ccc(F)cc1	-	11µM	0.4µM	-	?	45µM	-	0.35µM	0.22µM
Cc1ccc(NC(=O)N2CCC(CCNC(=O)C3CC3)CC2)cc1F	-	-	11µM	-	-	-	?	?	?
Cc1cc(C)cc(-c2ccc(CN3CCCC3C(=O)N3CCOCC3)cc2)c1 (stereo not given)	?	.	.	-	-	?	.	.	.
O=C(NC1CCN(c2ccc3nnc(-c4ccccc4)n3n2)C1)c1cccc(C(F)(F)F)c1 (stereo not given)	?	.	.	.	.	-	.	.	.
O=C(NCCc1cccs1)c1cccc2c1CCN2C(=O)Nc1ccc(F)cc1	?	?	1.3µM	-	-	?	-	1.4µM	0.79µM
COc1ccc(-c2cn3nc(N4CCCC(C(=O)NCc5ccccc5OC)C4)sc3n2)cc1 (stereo not given)	.	.	.	-	-	.	-	-	?
COc1ccc2nc(-c3ccc(N4CCN(C(=O)OC(C)(C)C)CC4)cc3)sc2c1	.	.	.	.	.	.	-	-	?
CCOc1ccc(C(=O)Nc2ccc(-c3nc4ccccc4s3)c(C)c2)cc1OCC	.	.	.	-	-	.	-	-	-
Cc1ccc(-c2noc([C@@H]3Cc4nc[nH]c4CN3C(=O)Nc3cccc(F)c3)n2)cc1	?	?	10µM	?	-	79µM	-	-	?
O=C1c2c(nc(COc3ccccc3)n2Cc2ccccc2)NCCN1Cc1ccccc1F	?	-	-	-	-	?	.	.	.
COCCNc1oc(-c2ccc(OC)cc2)nc1C#N	.	.	.	-	-	.	-	-	?
C=CCNC(=O)N1C[C@@H](C(=O)OCC)[C@@H]2Oc3c(C)cccc3[C@@H]21	?	.	.	.	.	-	.	.	.
COc1ccc(C(=O)N2CCC3(CC2)NC(=O)N(c2cccc(F)c2)N3)cc1OC	?	-	-	-	?	?	.	.	.
CC(NC(=O)c1cccc2c1CCN2C(=O)Nc1ccccc1)c1cccnc1 (stereo not given)	-	-	6.3µM	-	-	?	-	3.1µM	1.8µM
O=C(Nc1ccccc1)c1cnc2c(c1)N([S+](=O)([O-])c1cccnc1)CCC2	?	-	-	-	-	?	.	.	.
COc1cccc(-c2cccc(COc3cnc4c(ccn4CC(=O)O)c3)c2)c1F	?	-	13µM	-	?	-	-	-	13µM
CCC(=O)N1CCOc2ccc(CN3CCc4ccccc4C3)cc2C1	-	-	-	-	-	?	.	.	.
SMILES	3T3 cytotox	NPR1 antag	FLuc inh-1	HEK293 viab	SNCA expr inhib	HEK cytotox	FLuc SDR no ATP	FLuc SDR ATP	FLuc inh-2
COc1ccc(C(=O)Nc2ccc(-c3nc4ccccc4s3)c(Cl)c2)cc1Cl	.	.	.	-	-	.	-	-	-
Cc1ccc2nc(C3CCN(CC4CCCC4)CC3)[nH]c(=O)c2c1	-	-	-	-	-	-	.	.	.
COc1ccc(Cl)cc1-c1ccc2c(c1)C(=O)N1CC[C@H](NC(=O)NC(C)C)[C@H]1C(=O)N2	-	-	-	-	-	?	.	.	.
COc1ccc(C(=O)N[C@@H]2C=C[C@@H](c3c(C)nn(-c4ccccc4)c3C)C2)cc1	?	-	-	-	-	?	.	.	.
CCCCCc1nn2cc(-c3ccccc3)nc2s1	.	.	.	-	?	.	?	?	0.62µM
CCc1nc(-c2ccc(OC3CCN(C(=O)C4CC4)C3)cc2)no1 (stereo not given)	?	?	7.9µM	-	-	?	-	-	?
O=C(Nc1cc(-c2cccnc2)nn1-c1ccccc1)C1CC1	-	.	.	-	-	-	.	.	.
COc1cccc(C(=O)N2CC(=O)N(Cc3ccccc3)CC(O)C2)c1 (stereo not given)	?	.	.	.	.	-	.	.	.
COc1ccc(Nc2ccnc(N3CCC(C(=O)NC(C)C)CC3)n2)cc1	?	.	.	-[12.5 µM]	-	?	.	.	.
O=C(Nc1cc(-c2nc3ccccc3s2)ccc1Cl)c1cc2ccccc2o1	.	.	.	-	-	.	-	-	-
